Assay outcomes: PubChem BioAssay, several laboratories
NOD2 RIPK2 PPI – NOD2-RIPK2 binding disruptors in cells, primary screen, fluorescence, CHO cells, BLA complementation. Receptor-interacting serine/threonine-protein kinase 2 (Homo sapiens), O43353. AID 624267, 2012. CCF4 ratio. inhibition, % at 4.98 µM. hit rate 0.38% among 360,000; in the data active = inhibition above about 21%;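 note: 0% = vehicle only and 100% = reference blocker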
PRMT1 inh – PRMT1 methyltransferase inhibitors, primary screen, biochemical, fluorescence polarization. hit rate 1.3% among 370,000. Protein arginine N-methyltransferase 1 (Homo sapiens), Q99873. inhibition, % at 2.79 µM. recombinant PRMT1, activity-based probe fluorescence polarization;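 active = inhibition above about 21% made by adding two undisclosed values, limit read from the data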
TLR4 MyD88 comp – inhibitors of TLR4-MyD88 association in cells, primary screen, cell-based, HeLa CL3-4, BLA complementation, FRET ratio; inhibition, % at 8.4 µM; HeLa CL3-4 TLR4/MyD88 BLA complementation; AID 861, 2007; hit rate 0.18% among 200,000; Toll-like receptor 4 (Homo sapiens) + Myeloid differentiation primary response protein …; in the data active = inhibition above about 25%;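 note: 0% = vehicle and 100% = reference inhibitor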
Exocytosis inh – LAMP-1 surface exposure blockers, TALL-104 cells – cell-based, flow cytometry, MLPCN library, primary screen; TALL-104 LAMP-1 surface exposure; cells stimulated with thapsigargin and PMA; inhibition, % at 10 µM; hit rate 0.66% among 360,000; AID 651702, 2012;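 active = inhibition above about 55%, limit read from the data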
ABHD5 PLIN5 PPI – ABHD5-PLIN5 interaction inhibitors, primary screen, cell lysate, split luciferase complementation, luminescence. Perilipin-5 (Homo sapiens) + 1-acylglycerol-3-phosphate O-acyltransferase ABHD5 (Homo …. Split G. princeps luciferase complementation, 4 h. inhibition, % at 4 µM. hit rate 0.78% among 360,000;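 active = inhibition above the mean inhibition across every tested compound plus 3 SD, cut at about 22% in these data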;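 note: 0% = DMSO only wells and the 100% control is not disclosed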
Target sequence (Q00G26 whole entry, looked up): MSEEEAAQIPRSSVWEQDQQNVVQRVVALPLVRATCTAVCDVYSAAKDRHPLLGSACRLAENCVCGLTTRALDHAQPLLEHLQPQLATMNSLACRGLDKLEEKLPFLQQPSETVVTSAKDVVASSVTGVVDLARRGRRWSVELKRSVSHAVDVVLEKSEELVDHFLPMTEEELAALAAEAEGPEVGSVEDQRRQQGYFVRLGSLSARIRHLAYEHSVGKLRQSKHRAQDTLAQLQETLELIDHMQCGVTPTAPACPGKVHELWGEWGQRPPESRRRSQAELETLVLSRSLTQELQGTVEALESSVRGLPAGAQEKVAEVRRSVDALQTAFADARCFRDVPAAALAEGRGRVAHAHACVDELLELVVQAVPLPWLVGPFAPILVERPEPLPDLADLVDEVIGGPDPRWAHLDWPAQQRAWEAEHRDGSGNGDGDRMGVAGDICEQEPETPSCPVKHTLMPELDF
Target sequence (Q8WTS1 whole entry, looked up): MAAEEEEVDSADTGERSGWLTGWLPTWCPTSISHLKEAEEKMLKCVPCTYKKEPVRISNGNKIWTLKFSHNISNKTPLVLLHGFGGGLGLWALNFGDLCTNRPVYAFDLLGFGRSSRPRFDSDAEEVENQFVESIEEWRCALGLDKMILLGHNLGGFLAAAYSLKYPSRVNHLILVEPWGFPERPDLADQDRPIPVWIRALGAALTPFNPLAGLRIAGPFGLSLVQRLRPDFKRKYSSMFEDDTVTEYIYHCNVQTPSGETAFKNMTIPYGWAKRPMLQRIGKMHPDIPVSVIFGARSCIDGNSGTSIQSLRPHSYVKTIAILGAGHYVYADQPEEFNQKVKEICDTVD
TLR9-MyD88 inh – inhibitors of TLR9-MyD88 association in cells, primary screen, cell-based, CHO, BLA complementation, fluorescence. CCF4 FRET ratio. inhibition, % at 4.98 µM. hit rate 0.21% among 340,000. AID 504734, 2011;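 active = inhibition above the mean over all tested compounds plus 3 SD, cut at about 21% in these data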;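 note: 0% = DMSO only wells and 100% = clavulanate BLA inhibitor control wells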
PRMT1 confirm – PRMT1 methyltransferase inhibitors, confirmation, biochemical, fluorescence polarization, triplicate; hit rate 42% among 3,300; inhibition, % at 2.79 µM; shares compounds with PRMT1 inh; recombinant His-PRMT1, activity-based probe fluorescence polarization;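 active = mean inhibition across replicates above the hit cutoff derived for the earlier primary screen, cut at about 22% in these data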
Numbers without * were called inactive; / = no result given. The list is not random: actives were taken first. Their share in the collection is about 2.6%.

SMILES	NOD2 RIPK2 PPI	PRMT1 inh	TLR4 MyD88 comp	Exocytosis inh	ABHD5 PLIN5 PPI	TLR9-MyD88 inh	PRMT1 confirm
S=c1cnc2ccccc2[nH]1	-4.5	40.4*	-14.4	-2.7	-5.5	1.9	13.6
Nc1nc(N)c2[nH]c(=S)[nH]c2n1	3.9	53.6*	/	-5.8	-8.5	0.3	8.9
COC(=O)c1ccccc1NC(=O)CSc1nnc(-c2ccncc2)o1	4.0	33.9*	13.9	3.6	-5.4	-1.8	45.1*
O=Cc1ccc(-c2ccccc2C(=O)O)o1	-1.6	3.5	-8.9	-1.4	17.6	17.1	/
COC(=O)c1cc2c(c3c4cc(F)ccc4n(S(=O)(=O)c4ccc(C)cc4)c13)C(=O)N(C)C2	/	5.2	/	/	/	/	/
CC(=O)Nc1cc([N+](=O)[O-])ccc1N1CCOCC1	-1.0	-1.2	14.5	-0.5	-0.7	3.8	/
COc1cccc(NC(=O)Nc2c(-c3ccc(C)cc3)nc3ncccn23)c1	/	-0.2	/	/	/	/	/
CC(C)(C)c1cc(C(=O)NCC(=O)OCC(=O)c2cccc([N+](=O)[O-])c2)cc(C(C)(C)C)c1	-0.8	-2.5	0.5	1.9	-2.4	0.7	/
Cc1cc(Br)cn2c(Cc3ccccc3C(F)(F)F)c(-c3ccc(F)cc3)nc12	/	1.6	/	/	/	/	/
CCOC(=O)c1ccc(N2C(=O)CC(Sc3nnc(C)s3)C2=O)cc1 (stereo not given)	7.6	71.7*	4.5	4.2	9.5	-1.5	75.9*
N#CC1=C(N)n2c(s/c(=C\c3cccs3)c2=O)=C(C#N)C1c1cccs1 (stereo not given)	-5.2	20.9	-1.7	1.0	-4.6	-2.0	/
C[C@H](CO)N1C[C@H](C)[C@@H](CN(C)C(=O)Nc2ccc(C(C)(C)C)cc2)OCc2cn(nn2)CCCC1=O	/	-0.4	/	/	/	/	/
CC(C)CN(C(=O)CSc1nc(-c2ccccc2)cn1N)c1c(N)n(Cc2ccccc2)c(=O)[nH]c1=O	-2.9	25.5*	/	7.3	-15.8	11.4	9.6
CSc1nnc(N2C(=O)C(O)=C(C(=O)c3ccco3)C2c2ccc(F)cc2)s1 (stereo not given)	0.2	43.5*	/	-6.2	-11.3	11.0	10.7
CCOc1ccc(C2NC(=O)C(C#N)=C(S)N2c2ccc(C)cc2)cc1OC (stereo not given)	-6.0	2.2	-4.6	0.6	-26.5	-4.9	/
c1cn2cc(-c3ccc4c(c3)OCO4)nc2s1	-6.3	34.6*	-2.2	5.6	-19.8	0.0	46.4*
COc1ccc(CCNC(=O)C/C(C)=N/NC(=O)c2ccc(Cl)cc2Cl)cc1OC	6.1	-2.7	/	-0.7	-3.8	-5.9	/
CCSc1nnc(N2C(=O)C(O)=C(C(=O)c3ccco3)C2c2cccc(OC)c2)s1 (stereo not given)	-2.5	30.8*	/	9.8	-8.0	8.2	17.4
Cc1ccc(Cc2c(-c3cccc(Br)c3)nc3c4ccccc4ccn23)cc1	/	-2.7	/	/	/	/	/
C[C@@H]1[C@@H](O)C[C@@]2(C[C@H](O)c3cc(Cl)ccc3O2)O[C@H]1c1ccccc1Cl	/	1.4	/	/	/	/	/
CC1(C)Cc2c(c(N3CCOCC3)nc3sc(C(=O)Nc4ccc(Cl)cc4)c(N)c23)CO1	-6.2	52.9*	/	12.2	-7.9	5.7	0.7
COCC(=O)N[C@H]1C[C@@H]2O[C@@H](CO)CC[C@@H]2O[C@@H]1CCc1ccc(-c2ccccc2)cc1	/	2.6	/	/	/	/	/
Cc1ccc(-n2c(SCC(=O)c3ccc4ccccc4c3)nnc2-c2cccnc2)cc1	/	3.0	/	/	/	/	/
COc1ccc(S(=O)(=O)c2c(N)n(Cc3ccco3)c3nc4ccccc4nc23)cc1	-8.4	27.5*	-0.6	1.0	24.5*	-2.5	17.8
Nc1[nH]c2cc(C(F)(F)F)ccc2c1C(=O)NC1CCCCC1	/	-3.1	/	/	/	/	/
SMILES	NOD2 RIPK2 PPI	PRMT1 inh	TLR4 MyD88 comp	Exocytosis inh	ABHD5 PLIN5 PPI	TLR9-MyD88 inh	PRMT1 confirm
O=C(CSc1n[nH]c(C2CCCC2)n1)NC1CCCC1	1.0	-1.6	7.0	1.6	0.9	6.2	/
O=[N+]([O-])c1cccc(C(=S)N2CCN(c3ccccc3)CC2)c1	-14.5	35.5*	-3.6	-0.4	-4.1	-4.8	7.4
C[C@H]1C2CC(OC(=O)NCc3ccccc3)C(C2)[C@H]2CCCCN21 (stereo not given in full)	/	1.0	/	/	/	/	/
c1coc(-c2nc3c([nH]2)CCc2nonc2-3)c1	-4.4	71.7*	0.2	-0.7	4.2	1.9	-0.3
O=C(O)/C(=C/c1ccco1)NC(=O)c1ccc(Br)o1	-4.6	29.0*	/	-3.2	5.2	-1.6	4.4
O=C(C(=O)N1CCC(CNS(=O)(=O)c2ccccc2)CC1)c1cc2ccccc2o1	/	7.7	/	/	/	/	/
COC(=O)[C@@H]1C[C@@]2(O)[C@H](O)[C@H](O)[C@H](O)C[C@H]2N1Cc1ccc(-c2ccccc2)cc1	-4.0	-2.2	/	5.7	4.9	-3.4	/
O=C1C=C(NNC(=O)c2ccncc2)CC(c2ccccc2)C1 (stereo not given)	-2.5	63.4*	-15.2	4.1	0.2	-1.7	1.7
COc1ccc(C2Nc3ccccc3C(=O)N2Cc2ccncc2)cc1COc1ccc(NC(C)=O)cc1 (stereo not given)	/	0.2	/	/	/	/	/
O=[N+]([O-])c1ccccc1C=NN1CCCCCC1	-0.7	26.1*	/	-6.2	-3.9	-2.1	4.8
O=C(CNC(=O)c1ccco1)OCC(=O)c1ccc([N+](=O)[O-])cc1	-7.8	47.0*	/	-10.1	-8.0	0.6	41.9*
O=C(N/N=C/c1ccccc1OC(=O)c1ccc2c(c1)OCO2)c1cccc(F)c1	4.0	-0.9	8.8	-1.9	-3.3	0.1	/
COc1ccc(N=C2S/C(=C\c3ccc(OCC(=O)O)cc3)C(=O)N2CCc2c[nH]c3ccccc23)cc1	-5.8	4.7	3.2	1.6	-2.1	-21.3	/
O=C(O)/C(=C\c1ccco1)NC(=O)c1cccc2ccccc12	-5.8	33.2*	-8.7	17.3	2.4	-9.9	6.9
CC[n+]1c(/C=C2\C=C(C)CC(C)(C)C2)sc2ccccc21	-3.8	43.5*	-7.3	5.2	11.4	3.6	15.7
CCOc1ccc(-n2c(SCc3cccc4ccccc34)nnc2-c2ccc(C)cc2)cc1	/	-1.0	/	/	/	/	/
CC[n+]1c(/C=C2/C=C(C)CC(C)(C)C2)sc2ccc(OC)cc21	4.1	35.7*	6.8	25.5	6.0	1.1	0.7
FC(F)(F)c1cc(Cl)c2nc(-c3ccco3)c(Cc3ccccc3C(F)(F)F)n2c1	7.5	47.1*	/	-7.2	50.6*	/	15.4
O=c1c([N+](=O)[O-])c(Cl)c2ccccc2n1Cc1ccccc1	/	42.6*	/	/	/	/	36.0*
O=c1c2sccc2nc(SCc2cc(=O)n3ccccc3n2)n1Cc1ccccn1	/	27.2*	-0.7	/	/	/	15.0
